Test results published in PubChem BioAssay (NCATS).
Where “and” joins values, the source holds several entries; their conditions need not be identical. Equal entries are not always repeated. Results filed as inconclusive are left out. Calls of active or inactive are those of the source. Unless noted, calls come from the whole dose curve; as a rule, active = well fitted curve in the direction sought with a large enough effect; inconclusive = small, poorly fitted or top-dose-only effect, or another doubt; inactive = no such curve, though single readings can be large; an effect the other way counts as inactive or inconclusive.

Columns and labels:
[1] = target: Mitogen-activated protein kinase 10 (Mus musculus) (UniProt Q61831); test: JNK3 AlphaScreen Assay (AID 530; active = well fitted curve in either direction with a large enough effect, not every such curve was filed as active;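 note: kinase came from lysate of stimulated human HepG2 cells; signal reports phosphorylation of biotinylated GST-cJun 1-79 at Ser73 with 10 µM ATP; % is set by controls: 0 for no effect and ±100 for the full control effect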)
How it was run: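 qHTS titrations with 15 min compound pre-incubation before adding ATP (10 uM final). Read-out: AlphaScreen of Ser73-phosphorylated biotin-GST-cJun using HepG2 lysate JNK3 activated by IL-1β and TNFα.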

[2] = Cell Viability - N2a (AID 540); conditions: N2a mouse neuroblastoma cell viability; activity change, negative = cytotoxicity: at 92.2 µM (top of the series);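 note: cells exposed to compound for 40 h at 37 °C; nearly all actives have a fitted effect of over 45% in size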; note: potency is the fitted concentration of half-maximal effect;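 for activity change, negative = cytotoxicity: plate controls were DMSO alone for no effect and tamoxifen control for full effect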
How it was run: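 Cytotoxicity was scored as loss of cellular ATP in N2a cells, a mouse neuroblastoma line. Compounds are applied in a qHTS concentration series for 40 hr at 37 °C.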

[3] = Cell Viability - NIH 3T3 (AID 541); conditions: NIH 3T3 cell viability, qHTS; activity change, negative = cytotoxicity: at 92.2 µM (top of the series);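 note: cells exposed to compound for 40 hours; nearly all actives have a fitted effect of over 25% in size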; note: potency is the fitted concentration of half-maximal effect;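 for activity change, negative = cytotoxicity: plate controls were DMSO alone for no effect and tamoxifen positive control for full effect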
How it was run: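 Cells seeded at 1000/well, rested 5 hr at 37 °C, then dosed and incubated 40 hr at 37 °C. CellTiter-Glo added, 20 min room temperature, luminescence read. AC50 by Hill fit.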

[4] = Cell Viability - HUV-EC-C (AID 542);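 note: cells exposed to compound for 40 hours; nearly all actives have a fitted effect of over 35% in size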; note: potency is the fitted concentration of half-maximal effect; for activity change, negative = cytotoxicity: % is set by controls: 0 for no effect and ±100 for the full control effect
How it was run: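 Cells were seeded at 1000 per well and incubated 5 hr at 37 °C before compound addition. After 40 hr at 37 °C, CellTiter-Glo reagent was added for 20 min and luminescence read. AC50 values came from Hill-equation modelling.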

[5] = Cell Viability - H-4-II-E (AID 543);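 note: cells exposed to compound for 40 hours; nearly all actives have a fitted effect of over 35% in size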; note: potency is the fitted concentration of half-maximal effect
How it was run: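 Cells seeded at 1500 per well and rested 5 hr; compounds added; 40 hr incubation at 37 °C; CellTiter-Glo added, 20 min at room temperature; luminescence read. Hill-equation fits gave AC50.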

[6] = Cell Viability - SH-SY5Y (AID 544);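 note: cells exposed to compound for 40 hours; nearly all actives have a fitted effect of over 55% in size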; note: potency is the fitted concentration of half-maximal effect
How it was run: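 Cells were plated at 1500 per well and allowed 5 hr at 37 °C. Compounds were added across a concentration range and incubated 40 hr at 37 °C. CellTiter-Glo was added for 20 min at room temperature before luminescence reading.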

[7] = Cell Viability - Mesenchymal (AID 546);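 note: cells exposed to compound for 40 hours before reading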; note: potency is the fitted concentration of half-maximal effect;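 for activity change, negative = cytotoxicity: 0% = DMSO only and -100% = 100 µM tamoxifen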
How it was run: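 CellTiter-Glo luminescence (intracellular ATP, 20 min room temperature) after 40 hr compound exposure at 37 °C of 1000 glomerulus-derived human kidney mesenchymal cells/well; AC50 values obtained by fitting qHTS concentration-response data to the Hill equation.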

[8] = Cellular Toxicity (caspase-3) HepG2 (AID 654);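 note: cells exposed to compound for 16 hours before reading; 0% = DMSO alone and 100% = caspase signal from 100 µM tamoxifen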
How it was run: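 Caspase 3/7 activation in HepG2 is measured as rising luminescence after a 16 hr treatment at 37 °C. Values are scaled between DMSO basal and 100 uM tamoxifen, and AC50 is fitted with the Hill equation.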

[9] = Cellular Toxicity (caspase-3) Jurkat (AID 655);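 note: cells exposed to compound for 16 h at 37 °C before reading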; note: potency is the fitted concentration of half-maximal effect
How it was run: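 5000 Jurkat cells/well; compound 16 hr, 37 °C; Caspase-Glo 3/7 added, 20 min RT; luminescence read. Norm: DMSO = 0%, tamoxifen 100 uM = 100%. AC50, Hill model.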

[10] = Cellular Toxicity (caspase-3) HUV-EC-C (AID 656);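 note: 0% = DMSO basal and 100% = 100 µM tamoxifen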
How it was run: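 qHTS; HUV-EC-C, 1000 cells/well; 5 hr settle, 16 hr cmpd, 37°C; Caspase-Glo 3/7, 20 min RT; luminescence. Norm: DMSO = 0%, tamoxifen 100 uM = 100%. Hill-fit AC50.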

[11] = Cellular Toxicity (caspase-3) SHSY5Y (AID 657);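 note: cells exposed to compound for 16 hours at 37 °C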
How it was run: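 qHTS, SH-SY5Y, 1500 cells/well, 5 h pre-incubation 37 °C; compound 16 h 37 °C; Caspase-Glo 3/7 1 h RT; luminescence. Norm.: DMSO = 0, 10 uM staurosporine = 100%. Hill fit → AC50.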

[12] = Cellular Toxicity (caspase-3) BJ (AID 658); conditions: Potency: caspase-3 activation; note: potency is the fitted concentration of half-maximal effect;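 for caspase-3 activation: cells exposed to compound for 16 hours; 0% = DMSO basal and 100% = 10 µM staurosporine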
How it was run: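 Caspase-Glo 3/7 luminescence, read 1 hr after reagent at room temperature, in normal BJ fibroblasts exposed 16 hours at 37 °C. AC50 values from Hill-equation concentration-response, scaled between DMSO basal and 10 uM staurosporine as 100%.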

[13] = Cellular Toxicity (caspase-3) MRC-5 (AID 659); conditions: Potency: caspase-3 activation; note: potency is the fitted concentration of half-maximal effect;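 for caspase-3 activation: 0% = DMSO basal and 100% = 10 µM staurosporine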
How it was run: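 Luminescent Caspase-Glo 3/7 read-out (1 h, room temperature) after a 16 h, 37 °C compound exposure of MRC-5 lung fibroblasts at 1500 cells/well. Concentration-response AC50 from Hill equation; 0% DMSO, 100% 10 uM staurosporine.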

[14] = Cellular Toxicity (caspase-3) Mesangial (AID 660);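 note: combined caspase 3 and 7 activity read by Caspase-Glo luminescence; cells exposed to compound for 16 h before the caspase read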
How it was run: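 Seed cells derived from normal human renal glomeruli, incubate 5 h, add compounds across concentrations and incubate 16 h at 37 °C. Caspase 3/7 activation is then quantified by luciferase light, with AC50 derived by Hill modeling.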

[15] = Cellular Toxicity (caspase-3) H-4-II-E (AID 663);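 note: cells exposed to compound for 16 hr before readout; 0% = DMSO basal and 100% = 100 µM tamoxifen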
How it was run: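 Caspase 3/7 activation measured by luminescent aminoluciferin substrate cleavage after 16 hr compound treatment of H-4-II-E cells in complete medium. Increase normalized between DMSO (basal) and 100 uM tamoxifen (100%); Hill-equation AC50 from concentration-response.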

[16] = Cellular Toxicity (caspase-3) Hek293 (AID 664);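 note: cells exposed to compound for 16 h at 37 °C before readout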
How it was run: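 qHTS, HEK293 (human embryonic kidney), 16 h cpd exposure in complete medium. Caspase-3/7 activation = luminescence increase; normalized to DMSO/100 uM tamoxifen; Hill-fit AC50.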

[17] = target: 3',5'-cyclic-AMP phosphodiesterase 4B (Homo sapiens) (UniProt Q07343); test: qHTS Assay for Inhibitors of PDE-IV (AID 607; active = well fitted activation curve with a large enough effect in the main read-out, with a control signal flat, not every such curve was filed as active; note: % of control where 0% means no effect)
How it was run: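 HEK293 ACTOne cells with CNG channel (1000/well), endogenous PDE4; membrane potential dye, compounds up to 22.9 uM final. Fluorescence Ex 535/Em 590; RO 20-1724 (100 uM final) as reference.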

[18] = target: Glucocorticoid receptor (Homo sapiens) (UniProt P04150); test: GR-GFP Redistribution (AID 450;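 active = compounds whose dose series gives a full or clear partial fitted curve of increased nuclear translocation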; note: potency is the fitted concentration of half-maximal effect); conditions: U2OS GR-GFP nuclear translocation, laser cytometry, 2 h
[19] = target: Glucocorticoid receptor (Homo sapiens) (UniProt P04150); test: GR-EFC Redistribution (AID 451; calls by dose curve; note: potency is the fitted concentration of half-maximal effect); conditions: CHO-K1 GR-EFC translocation, beta-gal luminescence, 2 h
How it was run: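 Translocation of GR-ED fusion to nuclear EA restores b-gal, read by luminescence after 1 h room-temperature detection. Engineered CHO-K1 biosensor cells, 1,000/well, exposed 2 h at 37 C to titrations up to 46 uM final.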

Glucocorticoid receptor (Homo sapiens), sequence (P04150 whole entry, looked up, the tested form may be a part): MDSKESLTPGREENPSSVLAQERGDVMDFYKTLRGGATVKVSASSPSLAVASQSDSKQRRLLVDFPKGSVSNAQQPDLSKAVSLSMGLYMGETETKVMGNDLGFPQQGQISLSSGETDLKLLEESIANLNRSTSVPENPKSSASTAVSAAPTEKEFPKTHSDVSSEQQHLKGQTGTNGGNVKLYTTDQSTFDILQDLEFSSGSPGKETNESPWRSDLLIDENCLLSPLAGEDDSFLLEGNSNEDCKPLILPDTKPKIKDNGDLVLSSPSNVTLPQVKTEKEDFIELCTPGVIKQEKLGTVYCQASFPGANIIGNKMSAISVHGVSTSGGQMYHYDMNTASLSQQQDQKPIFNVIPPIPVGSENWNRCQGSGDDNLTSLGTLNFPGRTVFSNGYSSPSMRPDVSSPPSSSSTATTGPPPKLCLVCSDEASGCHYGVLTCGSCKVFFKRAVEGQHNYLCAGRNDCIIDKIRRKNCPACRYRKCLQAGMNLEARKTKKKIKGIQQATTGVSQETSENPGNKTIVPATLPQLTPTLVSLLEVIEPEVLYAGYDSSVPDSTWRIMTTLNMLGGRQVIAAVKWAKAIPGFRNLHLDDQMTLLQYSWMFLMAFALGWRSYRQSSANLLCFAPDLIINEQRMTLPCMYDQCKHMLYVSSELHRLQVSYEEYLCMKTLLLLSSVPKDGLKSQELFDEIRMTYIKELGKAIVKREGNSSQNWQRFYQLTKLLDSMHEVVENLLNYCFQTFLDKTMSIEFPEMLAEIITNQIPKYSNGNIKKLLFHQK
3',5'-cyclic-AMP phosphodiesterase 4B (Homo sapiens), sequence (Q07343 whole entry, looked up): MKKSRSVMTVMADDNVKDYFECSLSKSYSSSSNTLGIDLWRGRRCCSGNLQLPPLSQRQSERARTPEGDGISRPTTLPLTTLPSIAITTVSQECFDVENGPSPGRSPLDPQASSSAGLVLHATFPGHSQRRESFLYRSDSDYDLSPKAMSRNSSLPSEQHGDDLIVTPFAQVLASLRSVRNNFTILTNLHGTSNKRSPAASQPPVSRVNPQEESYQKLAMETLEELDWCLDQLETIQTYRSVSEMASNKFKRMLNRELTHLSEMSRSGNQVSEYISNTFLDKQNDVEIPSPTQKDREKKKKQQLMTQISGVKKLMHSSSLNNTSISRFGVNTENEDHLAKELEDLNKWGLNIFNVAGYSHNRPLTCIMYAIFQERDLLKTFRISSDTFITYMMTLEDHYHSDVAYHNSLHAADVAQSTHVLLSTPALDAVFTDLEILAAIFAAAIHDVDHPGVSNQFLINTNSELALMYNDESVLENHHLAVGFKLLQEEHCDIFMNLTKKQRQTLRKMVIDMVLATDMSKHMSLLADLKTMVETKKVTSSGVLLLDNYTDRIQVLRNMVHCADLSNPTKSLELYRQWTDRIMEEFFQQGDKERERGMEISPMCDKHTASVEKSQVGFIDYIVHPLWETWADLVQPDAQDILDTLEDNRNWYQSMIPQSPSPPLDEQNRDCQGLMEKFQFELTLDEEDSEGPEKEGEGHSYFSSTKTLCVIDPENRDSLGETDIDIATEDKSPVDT

ClC=C(Cl)Cl
inactive: outcome [1] | Potency [2] | Potency [3] | Potency [4] | Potency [5] | Potency [6] | Potency [7] | outcome [8] | Potency [9] | outcome [10] | outcome [11] | Potency [12] | Potency [13] | outcome [14] | outcome [15] | outcome [16]

NC(=O)CI
inactive: outcome [1] | Potency [17]

C[C@]12CCC(=O)C[C@@H]1CC[C@@H]1[C@@H]2CC[C@]2(C)[C@@H](O)CC[C@@H]12
inactive: outcome [1] | Potency [2] | Potency [3] | Potency [4] | Potency [6] | Potency [7] | outcome [8] | Potency [9] | outcome [10] | outcome [11] | Potency [12] | Potency [13] | outcome [14] | outcome [15] | outcome [16]

OCc1cnc[nH]1
inactive: Potency [18] > 46 µM | Potency [19] > 46 µM | Potency [17]

CN(N=O)c1ccc(O)c(O)c1
inactive: Potency [18] > 46 µM | Potency [19] > 46 µM | Potency [17]

CC(C)Nc1ccc(Nc2ccccc2)cc1
inactive: outcome [8] | Potency [9] | outcome [10] | outcome [11] | Potency [12] | Potency [13] | outcome [14] | outcome [16]
active: activity change, negative = cytotoxicity [2] -116% | activity change, negative = cytotoxicity [3] -150% | Potency [4] 12.6 µM | Potency [5] 25.1 µM | Potency [6] 10 µM

[O]=[Cd]
inactive: Potency [2] | Potency [3] | Potency [4] | Potency [5] | Potency [6] | Potency [7] | outcome [8] | Potency [9] | outcome [10] | outcome [11] | Potency [12] | Potency [13] | outcome [14] | outcome [15] | outcome [16]

COc1ccc2c(c1OC)C(=O)OC2C1c2cc3c(cc2CCN1C)OCO3 (configuration not stated)
inactive: outcome [1] | Potency [2] | Potency [3] | Potency [4] | Potency [5] | Potency [6] | Potency [7] | outcome [8] | Potency [9] | outcome [10] | outcome [11] | Potency [12] | Potency [13] | outcome [14] | outcome [15] | outcome [16]

O=[N+]([O-])c1ccccc1
inactive: outcome [1] | Potency [2] | Potency [3] | Potency [4] | Potency [5] | Potency [6] | Potency [7] | outcome [8] | Potency [9] | outcome [10] | outcome [11] | Potency [12] | Potency [13] | outcome [14] | outcome [15] | outcome [16]

O=C1C2CC=CCC2C(=O)N1SC(Cl)(Cl)Cl (configuration not stated)
active: Potency [2] 20 µM and 10 µM | Potency [3] 5.01 µM and 2 µM | Potency [4] 50.1 µM and 25.1 µM | Potency [5] 7.94 µM and 6.31 µM | Potency [6] 2 µM and 1 µM | Potency [7] 25.1 µM and 20 µM | Potency [9] 1.58 µM
inactive: outcome [1] | outcome [8] | outcome [10] | outcome [11] | Potency [12] | Potency [13] | outcome [14] | outcome [15] | outcome [16]

Oc1cc(Cl)c(Cl)cc1Cl
active: Potency [2] 25.1 µM
inactive: outcome [1] | Potency [3] | Potency [4] | Potency [5] | Potency [6] | Potency [7] | outcome [8] | Potency [9] | outcome [10] | outcome [11] | Potency [12] | Potency [13] | outcome [14] | outcome [15] | outcome [16]

S=C=S
inactive: outcome [1] | Potency [2] | Potency [3] | Potency [4] | Potency [5] | Potency [6] | Potency [7] | outcome [8] | Potency [9] | outcome [10] | outcome [11] | Potency [12] | Potency [13] | outcome [14] | outcome [15] | outcome [16]

[O]=[Cr](=[O])([OH])[O][Cr](=[O])(=[O])[OH]
active: Potency [2] 39.8 µM and 25.1 µM | activity change, negative = cytotoxicity [2] -124% | Potency [3] 15.8 µM | activity change, negative = cytotoxicity [3] -141% and -151% | Potency [4] 3.98 µM and 20 µM and 5.01 µM | Potency [6] 316 nM and 15.8 µM and 3.98 µM | Potency [9] 31.6 µM | Potency [12] 15.8 µM | Potency [13] 20 µM and 25.1 µM
inactive: outcome [1] | Potency [7] | outcome [8] | outcome [14] | outcome [15] | outcome [16]

COC1=CC(=O)O[C@@H](/C=C/c2ccccc2)C1
inactive: outcome [1] | Potency [2] | Potency [3] | Potency [4] | Potency [6] | Potency [7] | outcome [8] | Potency [9] | outcome [10] | outcome [11] | Potency [12] | Potency [13] | outcome [14] | outcome [15] | outcome [16]
